Usually viability stands for a read-out of living cells in per cent, often relative to untreated cells.

Inconclusive results are not listed. Unmarked numbers belong to inactive results. Active and inactive are the calls of the source. Calls follow the shape of the dose curve; as a rule, active = well fitted cell-killing curve with a large enough effect; inconclusive = small, poorly fitted or top-dose-only effect, or effect the other way; inactive = no such curve, though single readings can be large or run the other way.

Consider nine compounds from PubChem BioAssay (NCATS).

Assay [1] in a line: Quantitative High-Throughput drug screen in 47 multiple myeloma cell lines against the NCATS MIPE library collection: KMS28PE_JCRB cell viability assay (AID 1918983). Also: nearly all actives have a fitted effect of over 35% in size. The procedure, abridged: (§1)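 Inhibition of viability over 48 h was scored by ATP content (CellTiter-Glo) in 500-cell wells. Zero and full viability were defined by media-only and DMSO-only wells.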
Assay [2] can be described thus: Quantitative High-Throughput drug screen in 47 multiple myeloma cell lines against the NCATS MIPE library collection: OCIMY5_PLB cell viability assay (AID 1918988). Also: nearly all actives have a fitted effect of over 65% in size. The procedure, abridged:
as §1

A short description of assay [3]: Quantitative High-Throughput drug screen in 47 multiple myeloma cell lines against the NCATS MIPE library collection: OPM1_PLB cell viability assay (AID 1918989). Also: nearly all actives have a fitted effect of over 40% in size. The procedure, abridged:
as §1

Assay [4] is described as follows: Quantitative High-Throughput drug screen in 47 multiple myeloma cell lines against the NCATS MIPE library collection: SKMM1_PLB cell viability assay (AID 1919863). Also: nearly all actives have a fitted effect of over 35% in size. Particulars: SKMM1 myeloma viability, CellTiter-Glo ATP, 48 h; viability: hits give low values. The method in brief:
as §1
Background: In ATP-based viability assays light output follows the ATP content of the culture.

A short description of assay [5]: Quantitative High-Throughput drug screen in 47 multiple myeloma cell lines against the NCATS MIPE library collection: U266_ATCC cell viability assay (AID 1919864). Also: nearly all actives have a fitted effect of over 35% in size.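 As to viability (% of DMSO control): 0% = media-only wells without cells and 100% = DMSO-only wells.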 The method in brief:
as §1

The nature of assay [6]: Quantitative High-Throughput drug screen in 47 multiple myeloma cell lines against the NCATS MIPE library collection: XG6_PLB cell viability assay (AID 1919865). Also: nearly all actives have a fitted effect of over 40% in size. The method in brief: as §1
A short description of assay [7]: Quantitative High-Throughput drug screen in 47 multiple myeloma cell lines against the NCATS MIPE library collection: XG1_PLB cell viability assay (AID 1919866). Also: nearly all actives have a fitted effect of over 35% in size. The procedure, abridged: as §1
A short description of assay [8]: Quantitative High-Throughput drug screen in 47 multiple myeloma cell lines against the NCATS MIPE library collection: VP6_DJ cell viability assay (AID 1919867). Also: nearly all actives have a fitted effect of over 40% in size.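 As to viability (% of DMSO): 100% = DMSO-only wells and 0% = wells with media alone.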 The procedure, abridged: as §1
Assay [9] in a line: Quantitative High-Throughput drug screen in 47 multiple myeloma cell lines against the NCATS MIPE library collection: UTMC2_PLB cell viability assay (AID 1919868). Also: nearly all actives have a fitted effect of over 55% in size. Particulars: CellTiter-Glo ATP luminescence, 48 h; viability (% of DMSO control): at 45.8 µM (top of the series). The procedure, abridged:
as §1

Assay [10] is described as follows: Quantitative High-Throughput drug screen in 47 multiple myeloma cell lines against the NCATS MIPE library collection: PCM6_Riken cell viability assay (AID 1919870). Also: nearly all actives have a fitted effect of over 30% in size. The procedure, abridged:
as §1

A short description of assay [11]: Quantitative High-Throughput drug screen in 47 multiple myeloma cell lines against the NCATS MIPE library collection: RPMI8226_ATCC cell viability assay (AID 1919871). Also: nearly all actives have a fitted effect of over 30% in size. The procedure, abridged: as §1
Assay [12] is described as follows: Quantitative High-Throughput drug screen in 47 multiple myeloma cell lines against the NCATS MIPE library collection: OPM2_DSMZ cell viability assay (AID 1919872). Also: nearly all actives have a fitted effect of over 30% in size. The procedure, abridged: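 Viability readout: CellTiter-Glo luminescence following 5 min room-temperature incubation with reagent. Prior exposure: 48 h, 37C, humidified 5% CO2, 500 cells per well.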

Assay [13] can be described thus: Quantitative High-Throughput drug screen in 47 multiple myeloma cell lines against the NCATS MIPE library collection: KMS11_JCRBsus cell viability assay (AID 1919873). Also: nearly all actives have a fitted effect of over 50% in size. The procedure, abridged: as §1
Assay [14] can be described thus: Quantitative High-Throughput drug screen in 47 multiple myeloma cell lines against the NCATS MIPE library collection: KMS28BM_JCRB cell viability assay (AID 1919874). Also: nearly all actives have a fitted effect of over 35% in size. The method in brief:
as §1

Assay [15] can be described thus: Quantitative High-Throughput drug screen in 47 multiple myeloma cell lines against the NCATS MIPE library collection: OCIMY7_PLB cell viability assay (AID 1918987). Also: nearly all actives have a fitted effect of over 65% in size. The note with it: OCI-MY7 myeloma viability, CellTiter-Glo ATP, 48 h; viability (% of DMSO): at 45.8 µM (top of the series). The procedure, abridged: as §1
A short description of assay [16]: Quantitative High-Throughput drug screen in 47 multiple myeloma cell lines against the NCATS MIPE library collection: PE2_PLB cell viability assay (AID 1919869). Also: nearly all actives have a fitted effect of over 35% in size. The procedure, abridged:
as §1

Assay [17] can be described thus: Quantitative High-Throughput drug screen in 47 multiple myeloma cell lines against the NCATS MIPE library collection: KMS34_JCRB cell viability assay (AID 1918985). Also: nearly all actives have a fitted effect of over 40% in size. The method in brief:
as §1
Potency is read from the fitted curve at half-maximal effect.

On to `Cc1nn(Cc2ccccc2Cl)c(C)c1CN(C)CC(O)COc1ccc(Cl)cc1` (centres undefined), for which the Potency in [1] is 4.69 µM (active); in [2], 10.5 µM (active); in assay [3], 20.9 µM (active); in assay [4] it was 3.32 µM (active); in assay [5] it was 18.7 µM (active); in [6], 20.9 µM (active). Also, the Potency was 20.9 µM (active) in [7]; 20.9 µM (active) in assay [8]; 20.9 µM (active) in [9]; 18.7 µM (active) in assay [10]; 20.9 µM (active) in [11]; 23.5 µM (active) in assay [13]. In addition, the Potency in assay [14] was 33.2 µM (active). In addition, the Potency entry in assay [12] is “inactive”.
Consider `CN(C(Cc1ccc(OS(=O)(=O)c2cccc3cnccc23)cc1)C(=O)N1CCN(c2ccccc2)CC1)S(=O)(=O)c1cccc2cnccc12` (centres undefined), for which the Potency in assay [1] is 10.5 µM (active); in [15], 4.69 µM (active); in assay [2], 13.2 µM (active); in assay [4], 9.35 µM (active); in assay [5], 13.2 µM (active); in assay [6], 13.2 µM (active). For the same compound, the Potency in assay [9] was 6.62 µM (active); in [11], 5.26 µM (active); in [14], 14.8 µM (active).
Regarding `Cc1ccc2c(=O)c3cccc(CC(=O)O)c3oc2c1C`, the Potency result in [1], in assay [11], in assay [13] and in [14] was “inactive” throughout. In addition, the Potency was 26.4 µM (active) in [15]; 18.7 µM (active) in [2]; 18.7 µM (active) in assay [5]; 20.9 µM (active) in assay [16]; 23.5 µM (active) in assay [10].
As for `CO[C@H]1O[C@@H]2O[C@@]3(C)CC[C@@H]4[C@@H](C)CC[C@@H]([C@H]1C)[C@@]24OO3`, the Potency is 4.18 µM (active) in [1]; 0.743 µM (active) in assay [15]; 6.62 µM (active) in assay [3]; 2.64 µM (active) in assay [6]; 2.96 µM (active) in assay [7]; 0.833 µM (active) in assay [11]. Also, the Potency result in assay [5], in [10], in assay [12] and in assay [13] was “inactive” each time.
Take `CNC(=O)[C@H](Cc1ccccc1)NC(=O)[C@H](CC(C)C)[C@H](CSc1cccs1)C(=O)NO`: the Potency in [1] was 6.62 µM (active); in assay [15], 14.8 µM (active); in [6] it was 7.43 µM (active); in assay [7], 9.35 µM (active); in assay [16], 16.6 µM (active); in assay [10], 13.2 µM (active). In assay [12], the Potency is 18.7 µM (active). Besides, in assay [3], the Potency result was “inactive”. Also, in [4], the viability is 98.7%.
With `CSc1cccc(Nc2ncc3cc(-c4c(Cl)cccc4Cl)c(=O)n(C)c3n2)c1`, the Potency in assay [1] was 2.35 µM (active); in assay [17], 1.48 µM (active); in assay [15] it was 0.0935 µM (active); in assay [2], 0.296 µM (active); in [4], 1.87 µM (active); in assay [6], 0.118 µM (active). Moreover, the Potency in assay [8] was 0.118 µM (active); in assay [9], 0.0166 µM (active); in assay [10], 0.187 µM (active); in [11], 2.35 µM (active); in assay [12] it was 1.32 µM (active); in [13], 0.187 µM (active).
`COc1ccc2c(c1)CC[C@H]1[C@@H]2CC[C@]2(C)[C@@H](NCCCCCCN3C(=O)C=CC3=O)CC[C@H]12`: the Potency result in assay [1], in assay [17], in assay [6], in assay [7], in assay [8] and in [16] was “inactive” each time. Moreover, the Potency entry in assay [10], in [13] and in assay [14] was “inactive” throughout. Besides, in assay [4], the viability is 134%. For the same compound, the Potency in assay [5] was 20.9 µM (active).
For the compound `C[C@@H]1[C@H](O)[C@@H](C)C=CC=CC=CC=CC=CC=CC=C[C@H](O[C@@H]2O[C@H](C)[C@H](O)[C@H](N)[C@@H]2O)C[C@@H]2O[C@](O)(C[C@@H](O)C[C@@H](O)[C@H](O)CC[C@@H](O)C[C@@H](O)CC(=O)O[C@H]1C)C[C@H](O)[C@@H]2C(=O)O`, the Potency entry in assay [1] and in assay [6] was “inactive” each time. Further, the Potency in assay [15] was 11.8 µM (active); in assay [2] it was 4.18 µM (active); in assay [4] it was 5.26 µM (active); in assay [7], 2.96 µM (active); in [10], 3.32 µM (active).
Consider `O[C@@H](COc1cccc2ncccc12)CN1CCN(C2c3ccccc3[C@@H]3[C@H](c4ccccc42)C3(F)F)CC1` (some centres undefined), for which the Potency in [1] was 23.5 µM (active); in [15], 7.43 µM (active); in [2], 18.7 µM (active); in [3], 23.5 µM (active); in assay [4] it was 23.5 µM (active); in [5], 8.33 µM (active). Moreover, the Potency in assay [6] was 7.43 µM (active); in assay [7], 7.43 µM (active); in assay [16], 16.6 µM (active); in assay [10], 10.5 µM (active); in assay [11], 20.9 µM (active); in assay [13] it was 4.18 µM (active). Besides, the Potency entry in assay [12] is “inactive”.
